PostGolgi yeast: growth inhibition of a yeast mutant, post-Golgi transport screen; post-Golgi transport phenotypic cell assay; inhibition, % at 10 µM; 98,000 tested, 0.9% active; AID 739;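 note: yeast cells grown in 1536-well plates; yeast grown about 18 h at 30C before absorbance read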
Cav32 inh: blocks human Cav3.2 T-type calcium channel | O95180 | Cav3.2-expressing cells, Fluo-4 calcium fluorescence FDSS; active compounds read low | B-score at 10 µM | 100,000 tested, 4% active | AID 449739;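 active = single-dose well whose peak fluorescence ratio is a statistical outlier from its plate by either plate-standardised score or position-corrected B-score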
PostGolgi ctrl: yeast control strain growth, post-Golgi counter-screen | efflux-deficient yeast background strain, growth absorbance A615, 16 h | 98,000 tested, 5% active | inhibition, % at 10 µM
Pyk2 oligo antag: blocks oligomerization of human Pyk2 in cells; z-score (the deposit names both 25 µM and 10 µM); Q293 cells, Pyk2 FERM NanoBiT luminescence; active compounds read low; Q14289; 99,000 tested, 0.83% active;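 active = Z-score of -3 or lower, scaled per plate to the spread of control and sample wells; inactive = z-score above -3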;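 note: negative z-score means lost luminescence so less FERM oligomerization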
Starred values were filed as active, the others as inactive; x = not tested or not shown. Most compounds without a hit are left out; they make up all but 8% or so of the library. Cut-off read from the data, not from the text of the source, unless noted: active = inhibition above about 30%; inactive = the rest.

SMILES	PostGolgi yeast	Cav32 inh	PostGolgi ctrl	Pyk2 oligo antag
COc1ccc(C2C=C(C34CC5CC(CC(C5)C3)C4)NC(=S)N2)cc1OC (configuration not stated)	x	x	x	-0.53
CCOc1ccc(-n2cnnn2)cc1S(=O)(=O)Nc1c(C)cccc1C	-1.1	0.0251	42.2*	0.9
O=C(c1ccc(COc2ccccc2Br)o1)N1CCN(c2ccccn2)CC1	-3.1	-3.25	34.9*	-0.18
O=C(NCc1ccccc1)C(Cc1ccccc1)N1C(=O)C2C3CCC(C3)C2C1=O (configuration not stated)	22.3	-0.0272	25.5	-0.97
CCOC(=O)C[C@H]1c2ccc(C(F)(F)F)cc2S(=O)(=O)N1C(C)(C)C	x	-0.412	x	x
CCn1c(=O)c(C(=O)CN(C)Cc2cccc(OC)c2OC)c(N)n(Cc2ccccc2)c1=O	1.2	1.07	1.4	-0.1
Cc1nc2cc(N3CCN(C)CC3)c(NC(=O)Cc3ccccc3)cc2c(=O)n1Cc1ccccc1	1.3	-7.34*	28.9	-1.46
Cc1cc(C(=O)CSc2nnc(N)s2)c(C)n1CCc1ccc(Cl)cc1	3.0	-4.93*	40.7*	0.9
CCCN1C(=O)C(O)(CC(=O)c2ccc3c(c2)OCCO3)c2ccccc21 (configuration not stated)	6.1	0.473	5.9	0.62
CC(C)[C@H](NC(=O)[C@H](CCCN=C(N)N)NC(=O)NC(Cc1ccccc1)C(=O)O)C(=O)NC(C=O)CCCN=C(N)N (some centres not stated)	x	0.682	x	x
CNC(=O)c1sccc1SCc1ccc(Cl)cc1Cl	-6.8	-2.35	21.8	0.42
C=CCOC(=O)C1=C[C@@H](c2coc3ccccc3c2=O)[C@H](CCCO)[C@@H](OCC)O1	x	0.0182	x	x
O=C(NC1CC1)c1c[nH]c2ccc(S(=O)(=O)Nc3cccc(C(F)(F)F)c3)cc2c1=O	-0.2	-5.6*	-2.3	-1.86
Cc1ccc(C(=O)N/N=C2\SCC(=O)N2c2cc(C)ccc2C)cc1	x	-1.37	x	2.19
Cc1ccc(CS(=O)(=O)Cc2ccc(C(=O)NCc3ccccn3)o2)cc1	20.0	0.384	10.8	0.26
Cc1cc(NC(=O)CSC2=NCCS2)no1	-5.4	0.0391	30.5*	0.2
O=C(Nc1c(F)cccc1F)c1cnc(N2CCN(c3ccccn3)CC2)c2ccccc12	-0.5	-2.38	6.2	-3.6*
O=C(CN1CCN(C(c2ccccc2)c2ccccc2)CC1)NC(=O)NCc1ccco1	4.9	-5.1*	36.3*	-0.99
O=C(NCc1n[nH]c(=S)n1-c1ccc(F)cc1)c1ccco1	0.3	0.389	13.0	-0.76
Cc1ccc(C(c2sc3nc(C)nn3c2O)N2CCN(c3ccccc3F)CC2)cc1 (configuration not stated)	3.2	-5.54*	8.7	-1.95
CC(=O)Nc1cccc(NC(=O)c2c(-c3c(Cl)cccc3Cl)noc2C)c1	0.5	0.169	2.6	-0.27
COc1nc2c(C)cccc2cc1-c1noc(-c2ccco2)n1	-6.0	-0.29	23.3	-0.7
C#CCO[C@@H]1C[C@H](n2ccc(NC(=O)c3ccccc3)nc2=O)O[C@@H]1CO	x	0.8	x	x
COc1ccc(CN2CCC(C(=O)NCCc3ccc(OC)c(OC)c3)CC2)c(OC)c1	-0.3	0.766	2.3	1.71
CN1c2ccccc2-c2nc3ccccc3n2C1c1ccccn1 (configuration not stated)	2.0	-1.7	12.9	-1.35
SMILES	PostGolgi yeast	Cav32 inh	PostGolgi ctrl	Pyk2 oligo antag
O=S1(=O)[C@H]2C[C@@H]3C=C[C@]2(CN1Cc1ccc(C(F)(F)F)cc1)O3	x	0.943	x	x
CCOC(=O)c1sc(=S)n(Cc2ccccc2)c1N	7.2	-6.68*	14.4	-1.49
CCCOC(=O)c1ccc(-c2c(C)noc2-c2ccc(OC)cc2O)o1	4.2	-4.4*	28.7	-2.94
CCCn1c(NCc2ccco2)nc2c1c(=O)n(C)c(=O)n2C	x	-0.00394	x	0.03
CC(C)(C)c1nc(N2CCN(C(=O)c3ccco3)CC2)c2nnn(Cc3ccccc3)c2n1	3.6	-7.15*	11.8	-1.22
CCOc1ccc(NC(=O)CCN2CCN(S(=O)(=O)c3ccc(Cl)cc3)CC2)cc1	-2.4	-3.49	3.0	-0.62
CC1CC1C(=O)Nc1nc(-c2ccccc2)cs1 (configuration not stated)	0.5	-4.02*	6.8	0.23
COc1ccccc1N=C1SC(C(=O)Nc2ccc(F)cc2)CC(=O)N1C (configuration not stated)	x	1.2	x	0.37
CCOc1cccc(NC(=O)C2CC(=O)N(C)C(=Nc3ccccc3)S2)c1 (configuration not stated)	5.8	-4.48*	15.7	-1.36
Cc1nccn1-c1ccc(C(F)(F)F)cc1NC=O	-5.3	-0.0423	4.6	-0.88
Cc1ccc(C(C)C)c(OCC(=O)c2c(O)c3ccccc3oc2=O)c1	x	-7.6*	x	0.4
CN1CCC(=C2c3ccccc3C=Cc3ccccc32)CC1	x	-4.99*	x	x
O=C(O)CCC(=O)Nc1nc(-c2ccccc2)cs1	5.0	0.31	5.9	-0.24
O=S(=O)(CCSc1nc2ccccc2s1)c1nc2ccccc2s1	8.1	-0.958	89.5*	-2.07
Cc1[nH]nc(N=CC2=C(O)CC(C)(C)CC2=O)c1-c1ccccc1	2.8	-0.0569	15.4	-0.24
Cc1nnc(SCC(=O)n2c3c(c4ccccc42)CCCC3)s1	0.9	-0.585	8.7	0.08
Cc1cc(C)nc(SCc2nnc(SCC(=O)Nc3ccccc3C)n2Cc2ccco2)n1	-20.0	1.29	1.0	0.13
COc1cc2c(cc1NC(=O)C(c1ccccc1)c1ccccc1)CCCC2	-7.5	-6*	5.4	-1.62
COC(=O)c1[nH]c2ccc(C)cc2c1NC(=O)CN1CCCc2ccccc21	-2.4	-2.9	47.6*	-0.32
N#CCCN1CCN(S(=O)(=O)c2ccc(S(=O)(=O)NC3CCCC3)cc2)CC1	-1.8	0.505	0.3	x
COc1nc(N)c(S(=O)(=O)c2ccccc2C)cc1C#N	22.0	-3.88*	4.4	-0.46
CC(C)C1O/C(=N/C(=O)Nc2ccc(Cl)c(Cl)c2)NC1=O (configuration not stated)	97.9*	-5*	91.9*	-0.05
O=C(Cn1[nH]c(=O)c2ccccc2c1=O)OCC(=O)N(Cc1ccccc1)Cc1ccccc1	-3.3	-4.42*	3.8	0.82
O=C(Nc1sc2c(c1C(=O)c1ccc(Cl)cc1)CCCC2)c1cccnc1	7.8	-0.563	40.1*	-1.62
COc1cc(C(C(=O)NC2CCCCC2)N(Cc2cccs2)C(=O)Cc2c[nH]c3ccccc23)cc(OC)c1OC (configuration not stated)	10.1	-6.46*	8.4	-1.4
CC1Cc2nc(SCC(=O)Nc3nccs3)n(Cc3ccccc3)c(=O)c2S1 (configuration not stated)	2.7	-0.936	14.9	x
Cc1ccsc1/C=N/NC(=O)c1c[nH]c2ccccc12	-7.4	-0.538	4.2	-0.19
O=c1ncn(-c2ccccc2F)c2ncccc12	10.2	0.341	16.6	0.65
CCOc1cc(/C=C2/SC(=Nc3ccccc3)N(Cc3cccnc3)C2=O)ccc1OCC#N	5.2	-0.538	-0.2	-3.59*

Screens as filed in PubChem BioAssay.
